G9a inh-1: inhibitors of human histone lysine methyltransferase G9a. Q96KQ7. G9a H3K9 monomethylation, AlphaScreen, 2 h. Potency, µM (highest dose often 102 µM), most hits filed as inhibitors. actives 8.8% (n = 350,000). AID 504332; note: nearly all actives have a fitted effect of over 75% in size
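Signal arises when biotinylated H3K9 peptide, once monomethylated, bridges streptavidin donor and antibody-captured acceptor beads. Enzyme at 20 nM was preincubated 15 min with test compounds; peptide 500 nM and SAM 20 uM then reacted for 2 h.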
CtBP-E1A blk: blocks the CtBP interaction with E1A; AlphaScreen GST-E1A/His-CtBP binding, 1536-well; active compounds read low; activity change, % (no concentration beside the values); actives 0.49% (n = 340,000); in the data active = activity change below about -65%; inconclusive = mostly about -30% to -63%
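In 5 uL wells, 23 nL compound meets equimolar GST-E1A and His-CtBP (5X stock 125 nM each) for 2 h, 37 °C. Beads (5X, 50 ug/mL) then 1 h, 37 °C, dark.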
HP1b chromo inh: blocks HP1-beta chromodomain binding to methylated histone tails | AID 540317 | Potency, µM (top dose mostly 114 µM), most hits filed as inhibitors | AlphaScreen HP1-beta / biotin-H3K9me3 peptide binding | P83916 | actives 0.56% (n = 390,000); note: nearly all actives have a fitted effect of over 70% in size
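HP1-beta protein (50 nM final) preincubated 30 min at room temperature with biotinylated H3(1-18)K9me3 peptide (50 nM) in PBS pH 7.4, 0.01% Tween-20, then compound added for 30 min. AlphaScreen streptavidin donor/nickel chelate acceptor beads (10 ug/mL final), 30 min dark, luminescence read.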
BAZ2B block: inhibitors of human BAZ2B bromodomain. AlphaScreen BAZ2B-H3K14Ac peptide displacement. Potency, µM (doses to about 114 µM), usual class: inhibitors. actives 4.4% (n = 360,000). AID 504333; note: nearly all actives have a fitted effect of over 60% in size
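AlphaScreen displacement: compounds (up to 110uM) incubated 30 min at room temperature with a preformed 50 nM BAZ2B/50 nM biotinylated H3K14Ac peptide complex in PBS pH 7.4 with Tween-20. Donor and acceptor beads at 10 ug/mL final added, 20 min light-protected before reading.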
JMJD2A Tudor inh: blocks the human JMJD2A Tudor domain; O75164; actives 4.4% (n = 390,000); Potency, µM (series often up to 114 µM), usual class: inhibitors; AID 504339; AlphaScreen JMJD2A-Tudor / H3K4me3 peptide binding; note: nearly all actives have a fitted effect of over 50% in size
Six1-Eya2 blk: inhibitors of human Six1/Eya2 interaction. AID 651725. actives 0.56% (n = 360,000). activity change, % (test concentration not listed). AlphaScreen GST-Six1/His-Eya2 binding, biochemical; active compounds read low. Q15475+O00167; in the data active = activity change below about -65%; inconclusive = mostly about -30% to -63%
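Compounds are tested against tagged Six1 and Eya2 proteins bridged by glutathione donor and nickel acceptor beads; after a one-hour incubation at 37 °C without light, AlphaScreen emission is recorded.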
G9a inh-2: confirmation of human histone methyltransferase G9a inhibitors | shares compounds with JMJD2A Tudor inh | G9a H3K9 monomethylation, AlphaScreen, 2 h | Potency, µM, hits mostly inhibitors | actives 89% (n = 370) | AID 588344; note: nearly all actives have a fitted effect of over 65% in size
RGS4 inh: inhibits human RGS4, hit validation; shares compounds with JMJD2A Tudor inh; RGS4 GAP activity, Transcreener GDP fluorescence polarization; Potency, µM, actives largely listed as inhibitors; actives 80% (n = 25)
Of the large screens only hits and unclear results are named; the others gave an inactive call (follow-up assays come after a bar, where shown). An excerpt weighted towards active compounds, which were near 10% of everything screened. Unless noted, calls come from the whole dose curve; as a rule, active = well fitted curve in the direction sought with a large enough effect; inconclusive = small, poorly fitted or top-dose-only effect, or another doubt; inactive = no such curve, though single readings can be large; an effect the other way counts as inactive or inconclusive.

Cc1ccc(OCCSc2nc3ccccc3n2CC(=O)NC(C)C)cc1	none (no result: CtBP-E1A blk, Six1-Eya2 blk)
Cc1cc2cc(C(c3nnnn3Cc3ccco3)N3CCc4ccccc43)c(=O)[nH]c2cc1C (stereo not drawn)	G9a inh-1 11µM, BAZ2B block inconclusive, JMJD2A Tudor inh inconclusive | RGS4 inh 6.7
COc1cccc(-c2n[nH]c3c2CCC3)c1	none
CC12COC3(C(=O)Nc4ccc(F)cc4)CC1CCC32C (stereo not drawn)	none
O=C(CSc1nncs1)NC(=O)NCc1ccco1	none (no result: BAZ2B block)
CCN(Cc1ccccc1)Cc1c(O)ccc2c(=O)c(-c3ccccc3)c(C(F)(F)F)oc12	G9a inh-1 inconclusive (no result: CtBP-E1A blk, Six1-Eya2 blk) | G9a inh-2 45
CN(C)c1ccc(NC(=O)Nc2ccc3snnc3c2)cc1	G9a inh-1 1.3µM | G9a inh-2 1.6
Cc1cc2n(n1)SC(Nc1cccc3ccccc13)N2 (stereo not drawn)	G9a inh-1 0.63µM, JMJD2A Tudor inh 50µM | G9a inh-2 0.71
Cc1ccc(N(Cc2cc(=O)[nH]c3ccccc23)C(=O)c2ccco2)cc1	G9a inh-1 inconclusive, BAZ2B block inconclusive | G9a inh-2 22
CCOc1cc(CNc2ccccc2SC)ccc1O	G9a inh-1 inconclusive, BAZ2B block 56µM (no result: CtBP-E1A blk, HP1b chromo inh, JMJD2A Tudor inh, Six1-Eya2 blk) | G9a inh-2 8
CCN(CC)c1ccc(NC(=O)CN2CCN(CC(=O)Nc3ccc(F)cc3)CC2)cc1	G9a inh-1 2.2µM, HP1b chromo inh inconclusive, BAZ2B block inconclusive, JMJD2A Tudor inh inconclusive | G9a inh-2 2.8
Cc1nn(-c2ccccc2)c2ncc(C(=O)c3cc(Cl)ccc3O)cc12	G9a inh-1 0.79µM, BAZ2B block inconclusive, JMJD2A Tudor inh inconclusive | G9a inh-2 11
COc1ccc(NC(=O)c2ccccn2)cc1OC	G9a inh-1 inconclusive (no result: CtBP-E1A blk)
CCOc1ccc2nc(NC(=O)CS(=O)(=O)c3ccc(Cl)cc3)sc2c1	none (no result: CtBP-E1A blk, Six1-Eya2 blk)
CC(=O)c1ccc(NC(=O)CSc2ccc(-c3cccs3)nn2)cc1	G9a inh-1 2.8µM, JMJD2A Tudor inh inconclusive (no result: CtBP-E1A blk, Six1-Eya2 blk) | G9a inh-2 6.3
CCN(CC)c1ccc(NC(=O)c2ccc(Br)o2)cc1	G9a inh-1 2.2µM, HP1b chromo inh inconclusive, BAZ2B block 50µM, JMJD2A Tudor inh 45µM, Six1-Eya2 blk inconclusive | G9a inh-2 7.1
Cc1ccc(F)cc1NC(=O)COC(=O)c1ccc(S(C)(=O)=O)c([N+](=O)[O-])c1	none (no result: G9a inh-1, CtBP-E1A blk, BAZ2B block, Six1-Eya2 blk)
CCN(Cc1ccccc1)Cc1c(O)ccc2c(=O)c(-c3ccccc3Cl)c(C(F)(F)F)oc12	none (no result: CtBP-E1A blk, Six1-Eya2 blk)
CS(=O)(=O)c1nc(S(=O)(=O)c2ccc(Cl)cc2)c(NCCCn2ccnc2)s1	none (no result: G9a inh-1)
Cc1cccc(NCc2nc3ccccc3n2Cc2ccccc2)c1	G9a inh-1 inconclusive, BAZ2B block inconclusive, JMJD2A Tudor inh inconclusive
N#CCc1c(C#N)c(N)nc(N2CCN(S(=O)(=O)c3ccccc3F)CC2)c1C#N	none
Nc1ncn(C2C[C@H](O)[C@@H](CO)O2)c(=O)n1 (stereo partly drawn)	none (no result: CtBP-E1A blk, HP1b chromo inh, BAZ2B block, JMJD2A Tudor inh, Six1-Eya2 blk)
CCN(CC)c1ccc(NC(=O)COC(=O)CCC(=O)c2ccc(F)cc2)cc1	G9a inh-1 1.6µM, CtBP-E1A blk inconclusive, BAZ2B block inconclusive, Six1-Eya2 blk inconclusive | G9a inh-2 1.6
COc1ccc(Br)cc1CN1CCCCCCC1	G9a inh-1 2.8µM, HP1b chromo inh inconclusive, BAZ2B block 50µM, JMJD2A Tudor inh 4µM | G9a inh-2 13
C#CCOCCOCCOCCNc1nc(N2CCOCC2)nc(N2CCN(C(=O)[C@H](CCCCN)n3cc(CN)nn3)CC2)n1	none (no result: G9a inh-1, BAZ2B block)
COCCc1nn2c(=O)cc(COC(=O)c3ccccc3C)nc2s1	none (no result: CtBP-E1A blk, Six1-Eya2 blk)
O=C(Nc1ccc(N2CCCC2)cc1)c1ccc(Br)o1	G9a inh-1 2.2µM, BAZ2B block inconclusive, JMJD2A Tudor inh inconclusive | G9a inh-2 0.71
CN(C(=O)CN1C(=O)c2cccc(N)c2C1=O)C1CCCCC1	none
CC(=O)C1=C(O)C(=O)N(c2ccc(Br)cn2)C1c1ccccc1F (stereo not drawn)	G9a inh-1 inconclusive

Compound activity as filed in PubChem BioAssay.
